What all share (type): functional
For test [1], the target named is Solute carrier family 2, facilitated glucose transporter member 1 (Homo sapiens) (UniProt P11166). Briefly: ST_JUDE_LEISH: Cytotoxicity at 2uM final concentration against transgenic Leishmania Mexicana promastigotes LmGLUT1 that are glucose transport deficient and complemented with the human glucose transporter GLUT1. Activity is measured by DNA content using SYBR green in vitro.

Test [2] deals with Hexose transporter 1 (Plasmodium falciparum) (UniProt O97467). Briefly: ST_JUDE_LEISH: Cytotoxicity at 2uM final concentration against transgenic Leishmania Mexicana promastigotes LmPfHT that are glucose transport deficient and complemented with the Plasmodium falciparum hexose transporter. Activity is measured by DNA content using SYBR green in vitro.
Test [3] addresses Glucose transporter (Leishmania mexicana) (UniProt O61059). Briefly: ST_JUDE_LEISH: Cytotoxicity at 2uM final concentration against transgenic Leishmania Mexicana promastigotes LmGT2 that are glucose transport deficient and complemented with the L. Mexicana glucose transporter 2. Activity is measured by DNA content using SYBR green in vitro.

The structures appear in SMILES notation.

The record followed here is ChEMBL document CHEMBL3433997, “St. Jude Leishmania screening dataset” (2016).

Chain of Solute carrier family 2, facilitated glucose transporter member 1 (Homo sapiens) (P11166 whole entry): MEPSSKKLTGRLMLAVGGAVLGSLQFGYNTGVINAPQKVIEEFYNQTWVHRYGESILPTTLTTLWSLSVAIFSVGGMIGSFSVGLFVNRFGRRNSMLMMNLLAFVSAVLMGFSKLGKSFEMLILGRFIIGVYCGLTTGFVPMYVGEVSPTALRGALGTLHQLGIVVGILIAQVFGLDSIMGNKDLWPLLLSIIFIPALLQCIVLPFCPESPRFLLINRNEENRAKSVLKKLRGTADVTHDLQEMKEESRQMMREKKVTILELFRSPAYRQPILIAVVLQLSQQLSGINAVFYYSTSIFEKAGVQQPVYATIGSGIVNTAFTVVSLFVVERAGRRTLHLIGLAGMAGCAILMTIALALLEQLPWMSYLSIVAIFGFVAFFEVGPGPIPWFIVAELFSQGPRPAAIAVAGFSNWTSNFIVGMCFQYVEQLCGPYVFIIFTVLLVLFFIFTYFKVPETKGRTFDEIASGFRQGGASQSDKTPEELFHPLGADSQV

Broadly, the inhibition is the drop in the measured response relative to a control, in per cent. On to `Nc1nc(-c2ccc3c(Nc4ccc(F)c(Cl)c4)ccnc3c2)cs1`, for which the inhibition in test [1] was determined as 3.22%; in test [2], 4.08%; in test [3], 3.86%.
The corresponding values for `COc1ccc2ncc(F)c(CCN3CC(O)C(CNCc4ccc(F)cc4)C3)c2n1` (stereo not drawn) are 3.37%, 3.9% and 2.68%.
Take `CCNC(=O)c1ccc(-n2nc(C)cc2-c2ccccc2)cc1`: the inhibition in test [1] was 2.66%; in test [2], 3.31%; in test [3] it was -0.67%.
The corresponding values for `Cc1cccc(-c2nc3cc(NC(=O)c4ccc([N+](=O)[O-])o4)ccc3o2)c1` are 6.53%, 7.69% and 2.04%.
For the compound `O=C(c1ccc(F)cc1)N1CCOC(CCN2CCC(c3ccccc3)CC2)(c2ccc(Cl)c(Cl)c2)C1` (stereo not drawn), the values for the inhibition in test [1], in test [2] and in test [3] were 0.53%, 1.42% and 5.2%, respectively.
The like results for `CCCc1cc(Cc2cnc(N)nc2N)c2cccnc2c1OC` were, in that order, 6.44%, 4.01% and 4.33%.
The corresponding values for `O=[N+]([O-])c1ccc2c(-c3ccccc3)c(-c3ccccc3)n(O)c2c1` are 2.37%, 3.54% and 0.3%.
The like results for `Cc1ccc(S(=O)(=O)N2CCN(C(=O)c3cc(-c4cccs4)n[nH]3)CC2)c(C)c1` were, in that order, 2.83%, 2.34% and -0.33%.
As for `O=C(Nc1ccc(Cl)c(Cl)c1)Nc1ccc2nccc(N3CCN(Cc4ccccc4)CC3)c2c1`, the inhibition came to 3.7% in test [1], 0.94% in test [2] and 3.64% in test [3].
The corresponding values for `COc1ccc(-c2cccc(NC(=O)c3cccc(C#N)c3)c2)cc1CN1CCN(C)CC1` are 4.2%, 2.19% and 3.24%.
For `Fc1ccc(C2N=C(SCCSC3=NC(c4ccc(F)cc4)C(c4ccc(F)cc4)N3)NC2c2ccc(F)cc2)cc1` (stereo not drawn), the inhibition in test [1] stood at 1.34%; in test [2] it was 3.1%; in test [3], 3.33%.
`CN1CCC[C@H]1COc1ccc(CN2CC[C@H](NC(=O)c3ccc(Cl)c(Cl)c3)C2)c2ccccc12`: the inhibition came to 9.64% in test [1], 8.86% in test [2] and 6.54% in test [3].
The corresponding values for `COc1cccc(C(=O)NCc2cccs2)c1Oc1ccccc1` are 13.2%, 12.2% and 11%.
The like results for `COc1ccc(C(=O)CCC(=O)N(CCC2CCCN2C)Cc2ccc(-c3ccc(CNCCc4ccc(S(C)(=O)=O)cc4)cn3)cc2)cc1F` (stereo not drawn) were, in that order, 11.4%, 9.98% and 9.19%.
Regarding `COc1cc(CN=C(S)NN=C(C)c2ccccn2)cc(OC)c1OC`, the inhibition in test [1] turned out to be 5.41%; in test [2] it was 1.2%; in test [3] it was 2.59%.
Regarding `COc1cc(OC)cc(C(=O)Nc2nc(-c3ccc(NC(=O)c4ccccc4)cc3)cs2)c1`, the inhibition came to 16.3% in test [1], 9.26% in test [2] and 5.46% in test [3].
The corresponding values for `O=C(Nc1cccc(-c2cccc(-c3nc4cc(F)ccc4[nH]3)c2)c1)c1ccncc1` are 0.54%, 0.29% and 0.2%.
The corresponding values for `CN1CCCN(Cc2ccc(-c3ccc(NC(=O)c4cccc(Cl)c4)cc3)cc2)CC1` are 0.35%, -1.66% and -0.18%.
The corresponding values for `COc1cccc(CNC[C@@H](O)[C@H](Cc2ccccc2)NC(=O)c2cc(N3CCCC3=O)c3[nH]cc(C(C)C)c3c2)c1` are 1.26%, 2.02% and 2.36%.
`CCOc1ccc(-c2nc(NC(=O)CS(=O)(=O)c3ccccc3)sc2C)cc1`: the values for the inhibition in test [1], in test [2] and in test [3] were 2.75%, 2.62% and 1.8%, respectively.
The corresponding values for `CC(C)CNCc1ccc(-c2ccc(CNC3CCN(Cc4ccccc4)CC3)cc2)cc1` are 0.98%, 4.82% and 5.31%.
For the compound `Cc1ccc(C(C#N)c2ccc3c(C(F)(F)F)cc(C(F)(F)F)nc3n2)cc1` (stereo not drawn), the inhibition turned out to be 1.88% in test [1], 2.44% in test [2] and 4.34% in test [3].
On to `COc1ccc(CCNCC(O)c2cccc(Br)c2)c(Cl)c1OC` (stereo not drawn), for which the inhibition in test [1] was -3.38%; in test [2] it was -1.73%; in test [3], -3.62%.
In the case of `CC(=O)Nc1cccc(/C=C/C(=O)N2CCC(N3CCCCC3)CC2)c1`, the inhibition in test [1] came out at 2.23%; in test [2] it was 1.03%; in test [3], 5.39%.
The like results for `Oc1ccc(Cl)cc1CN1CCCC(COC(c2ccc(F)cc2)c2ccc(F)cc2)C1` (stereo not drawn) were, in that order, 0.85%, 1.7% and -2.44%.
As for `Oc1ccc(CCNCCCCCNCCCc2ccc(Cl)cc2)cc1O`, the inhibition in test [1] was 2.04%; in test [2], -0.25%; in test [3], 2.06%.
The like results for `CS(=O)(=O)c1ccc(CCNCc2ccc(-c3ccc(CN(C(=O)C4CCCC4)C4CCN(Cc5ccccc5)CC4)cc3)nc2)cc1` were, in that order, 0.69%, 0.71% and -2.64%.
The like results for `COc1ccc2nccc([C@@H](O)CN3CCC(NCCOc4ccccc4[N+](=O)[O-])CC3)c2c1` were, in that order, 2.3%, 2.26% and 0.09%.
The corresponding values for `N#Cc1c(-c2ccccc2)cn2c1[nH]c(=O)c1ccccc12` are -1.7%, 2.37% and 1.89%.
On to `CC(C)(C)c1ccc2nccc(Nc3cccc(O)c3)c2c1`, for which the inhibition was 2.99% in test [1], 2.35% in test [2] and 2.33% in test [3].
On to `CC(C)COc1ccc(Cl)cc1Cc1ccc(-c2nc3ccc(F)c(F)c3[nH]2)o1`, for which the inhibition in test [1] is 0.98%; in test [2], -1.63%; in test [3], 0.57%.
As for `Cc1cc(N[C@@H](Cc2ccccc2)C(=O)NC2CCCC2)nc(Nc2ccccc2)n1`, the inhibition in test [1] amounted to 7.17%; in test [2], 7.28%; in test [3], 2%.
The corresponding values for `CCc1ccc(CN(CCCOc2cccc(CC(=O)NCc3c[nH]cn3)c2)Cc2ccc(-n3ccnc3)cc2)cc1` are 2.55%, 2.84% and 3.08%.
`COc1ccc2c(N/N=C/c3cccc([N+](=O)[O-])c3)cc(C)nc2c1`: the inhibition in test [1] was 1.12%; in test [2] it was 4.05%; in test [3] it was 0.63%.
The like results for `COc1ccc2nccc([C@@H](O)CN3CCC(NCc4ccc5c(c4)NC(=O)CS5)CC3)c2n1` were, in that order, 0.52%, 2.86% and -3.81%.
On to `OC(CNc1ccnc(Nc2cccc(Cl)c2)n1)c1cccc(F)c1` (stereo not drawn), for which the inhibition was 3.71% in test [1], 4.41% in test [2] and -3.09% in test [3].
